The structures appear in SMILES notation. Among all 290,000 compounds or so, about 260 (0.09%) were called active. Many of the other results were omitted from the sample, so actives are more common in it than they were. Potency and affinity values are given separately. A number with no mark means an inactive call. No stated cut-off is given here; in the data, active means inhibition above about 50%; inactive means the rest.

The results in this text go back to PubChem BioAssay AID1778 (Sanford-Burnham Center for Chemical Genomics, 2009).

The target in the test is Kappa-type opioid receptor (Homo sapiens) (UniProt P41145). As to the kind of experiment: kappa opioid receptor blockers – cell-based, luminescence, uHTS (AID 1778). The following applies: KOR beta-arrestin recruitment, antagonist mode, active compounds read high; at 10 µM unless noted. On the technique in general: Activated receptors often draw arrestin, which recruitment assays turn into a signal.
Sequence of Kappa-type opioid receptor (Homo sapiens) (P41145 whole entry, looked up): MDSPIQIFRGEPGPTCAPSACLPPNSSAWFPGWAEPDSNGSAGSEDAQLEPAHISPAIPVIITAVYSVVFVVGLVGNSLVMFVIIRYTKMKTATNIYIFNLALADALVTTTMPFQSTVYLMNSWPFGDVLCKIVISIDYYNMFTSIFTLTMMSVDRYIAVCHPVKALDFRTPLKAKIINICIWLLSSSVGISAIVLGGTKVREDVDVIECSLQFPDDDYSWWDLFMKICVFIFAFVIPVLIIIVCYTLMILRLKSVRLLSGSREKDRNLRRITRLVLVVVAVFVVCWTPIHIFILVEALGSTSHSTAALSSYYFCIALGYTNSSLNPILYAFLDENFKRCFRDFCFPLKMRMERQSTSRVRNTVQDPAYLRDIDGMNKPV
For orientation: inhibition means the relative decrease from the control value, in per cent. Consider `COC(=O)c1[nH]c2ccc(C)cc2c1NC(=O)CN1CCN(c2ccc(F)cc2)CC1`, for which the inhibition is -0.7%.

In the case of `N=C1/C(=C\c2ccc(-c3cccc(Cl)c3)o2)C(=O)N=C2SC=C(c3ccccc3)N12`, the inhibition is 29.8%.

As to `COc1ccc(CNC(=O)C2CCC(CNS(=O)(=O)c3ccc(C)cc3)CC2)cc1` (stereo unspecified), the inhibition was 5.5%.

For the compound `CC1CC2=C(NC(=S)NC2c2cccc(F)c2)/C(=C/c2cccc(F)c2)C1` (stereo unspecified), the inhibition was 4.5%.

Regarding `S=C(Nc1ccc(Oc2ccccc2)cc1)Nc1cccnc1`, the inhibition was -26.6% [at 20 µM].

For `COc1cccc(NC(=O)C2CCN(C(=O)NC3CCCCC3)CC2)c1`, the inhibition is -51.6%.

In the case of `O=C(O)CCCc1c(-[n+]2ccccc2)[nH]c2ccccc12`, the inhibition is 5.9%.

For `Cc1ccc(C(=O)Nc2ccccc2Sc2ccccc2)cc1`, the inhibition is 5.8%.

Turning to `COC(=O)c1c(NC(=O)CN2CCN(c3ncccn3)CC2)sc(C(N)=O)c1C`, the inhibition was -4.1%.

In the case of `COc1cccc(N2C(=O)C3C(C2=O)C3(c2ccccc2)c2ccccc2)c1` (stereo unspecified), the inhibition was -3.2%.

As to `COc1ccc(N)c2c1C(=O)c1ccccc1C2=O`, the inhibition is 20.4%.

Consider `N#Cc1ccc(NC(=O)CSc2cn[nH]n2)cc1`, for which the inhibition was -56.1%.

Regarding `COc1ccccc1N1CCN(CC(=O)c2c(C)[nH]c3ccccc23)CC1`, the inhibition is -0.2%.

Take `Fc1ccc2[nH]c3c(c2c1)CN(C(=S)NCc1ccccc1)CC3`: the inhibition was -9.6%.

Take `O=C(NNC1=Nc2ccccc2SC1)c1ccccc1F`: the inhibition is 10.4%.

As to `COc1ccc(CCN2C(=O)C(Oc3ccccc3)C2c2ccc3c(c2)OCO3)cc1` (stereo unspecified), the inhibition is -53.4%.

In the case of `COCCN(C(=O)c1cccc(OC)c1)c1nnc(-c2ccncc2)s1`, the inhibition is 24.5%.

On to `COc1ccc(C(NC(=O)c2ccc(=O)[nH]c2)C(=O)Nc2ccc(C(C)C)cc2)cc1` (stereo unspecified), for which the inhibition was -5%.

Take `O=C1CC(C2CCCO2)C(=O)N1c1ccc(Cl)c(Cl)c1` (stereo unspecified): the inhibition is -15.9% [at 20 µM].

Consider `Cc1ccc(-c2ccc(C(=O)O)c(C)n2)cc1`, for which the inhibition was 21%.

Consider `Cn1ccnc1Sc1cc(NCCCO)c([N+](=O)[O-])c2nonc12`, for which the inhibition was 41.5%.

`Oc1[nH]c2ccc(Br)cc2c1N=NC(=S)N1CCOCC1`: the inhibition is 49.6%.

As to `CC1(C)Cc2c(sc3c4nnnn4c4nnnn4c23)CO1`, the inhibition is 56.4% (active).

With `CCCN1C2CCCC1CC(NC(=O)c1ccc(F)cc1)C2` (stereo unspecified), the inhibition is 22.4%.

Turning to `CC(C)Oc1cccc(C(=O)N/N=C/c2ccoc2)c1`, the inhibition was -11.1%.

On to `CC(Oc1ccc(Br)cc1)C(=O)NCc1ccccn1` (stereo unspecified), for which the inhibition was -23.9% [at 20 µM].

As to `O=C(Oc1c(Cl)cc(Cl)c2cccnc12)c1cccc([N+](=O)[O-])c1`, the inhibition was 99.6% (active).

Turning to `Cc1nc2scc(-c3ccccc3)c2c(=O)n1N`, the inhibition is -2.3%.

For `Cc1ccc(Cc2cnc(NC(=O)c3cccs3)s2)cc1`, the inhibition is -17.2%.

Take `N#C/C(=C\c1ccco1)C(=O)Nn1cnnc1`: the inhibition is 1%.

Regarding `COc1ccc(/C=C(/C(=O)c2cccs2)N2C=CC=CC2=C(C#N)C#N)cc1`, the inhibition was -7.8%.

Turning to `CC(=O)c1cc(-c2ccccc2)[nH]c1N1CCOCC1`, the inhibition is -10.8%.

In the case of `Cc1nc(-c2noc(-c3ccc(Cl)cc3)n2)c(C(F)(F)F)o1`, the inhibition is 31.9%.

Take `COc1ccc(C(=O)Nc2ccc(S(=O)(=O)Nc3nccnc3OC)cc2)cc1`: the inhibition was -19%.

Regarding `Cc1ccc(C(=O)CC(=O)c2ccccc2)cc1`, the inhibition is -30.1% [at 20 µM].

Consider `CN(C)S(=O)(=O)c1ccc(C(=O)Nc2nnc(-c3cccs3)o2)cc1`, for which the inhibition was -13%.

On to `COc1ccc(C(=O)N/N=C/c2ccccn2)cc1OC`, for which the inhibition was -42.3%.

Consider `O=C(c1ccc(CNS(=O)(=O)c2ccc(Br)cc2)cc1)N1CCCCCC1`, for which the inhibition is -30.5%.

In the case of `CCCCC(C(=O)OCC)C(N)Cc1ccc(F)cc1` (stereo unspecified), the inhibition was 65.2% (active).

As to `Oc1ccccc1N=Nc1nc(-c2ccccc2)c(-c2ccccc2)[nH]1`, the inhibition is 33.6%.

Regarding `Cc1ccccc1CN(C)C(=O)CNC(=O)c1ccc2ccccc2c1`, the inhibition is -14.6%.

With `CC(NC(=O)c1cc2cc([N+](=O)[O-])ccc2oc1=O)C1CCCO1` (stereo unspecified), the inhibition is -4.3% [at 20 µM].

Consider `Cc1cc(C(c2ccc(C)o2)c2ccc(C)o2)c(O)c([N+](=O)[O-])c1`, for which the inhibition was -22.8%.

As for `COc1ccc(NC(=S)NC(NC(=O)c2ccc(Cl)cc2Cl)C(Cl)(Cl)Cl)c([N+](=O)[O-])c1` (stereo unspecified), the inhibition was 36.4%.

As for `CC(=O)NC1CC2CCCC(C1)N2Cc1ccc(C)cc1` (stereo unspecified), the inhibition was -10%.

On to `C/C(=N/NC(=O)c1cc2ccccc2cc1O)c1ccco1`, for which the inhibition is 17%.

As for `O=C1C(Cl)=C(Nc2ccc3cn[nH]c3c2)C(=O)c2ccccc21`, the inhibition is 76.4% (active).

With `COCCn1c(SCC(=O)N2CCCC2)nnc1-c1ccco1`, the inhibition was 10.6%.

For the compound `COc1ccc(N=Nc2ccc3ccccc3c2)c(O)c1`, the inhibition was -6.2% [at 20 µM].

For `Cc1ccc(NC2=C(Cl)C(=O)c3ccccc3C2=O)cc1`, the inhibition is 37.4%.

On to `O=C(Oc1ccc(Cl)c2cccnc12)c1cccc([N+](=O)[O-])c1`, for which the inhibition was -2.7%.

On to `N#C/C(=C/c1ccco1)C(N)=S`, for which the inhibition was -13.4%.

With `C=CCNC(=S)N/N=C(\C)c1cccc(OC)c1`, the inhibition was 26.1%.

Consider `CC(=O)c1cccc(NC(=O)COC(=O)c2ccc(S(C)(=O)=O)c([N+](=O)[O-])c2)c1`, for which the inhibition was 18.1%.

On to `COc1ccccc1OC(C)C(=O)NNC(=S)NC1CCCC1` (stereo unspecified), for which the inhibition is 1.5%.

Take `CCOC(=O)c1cc2cc(CC(=O)c3ccc(OCC)cc3O)ccc2o1`: the inhibition is -2%.

Consider `O=C(Nc1nnc(C2=COCCO2)o1)c1ccc(Cc2ccccc2)cc1`, for which the inhibition is -22.6% [at 20 µM].

Consider `Cc1ccc(OCc2cccc(S(=O)(=O)N(C)C)c2)c([N+](=O)[O-])n1`, for which the inhibition is -0.3%.

As for `Cc1[nH]n(-c2ccccc2)c(=O)c1/C=N/N1C(=O)c2ccc3c4c(ccc(c24)C1=O)CC3`, the inhibition was -2.7%.

Take `C#CCOCCOCCOCCNc1nc(N2CCN(C(=O)[C@H](Cc3cc4ccccc4[nH]3)n3cc([C@@H](N)Cc4ccc(O)cc4)nn3)CC2)nc(N2CCN(C(=O)[C@H](Cc3cc4ccccc4[nH]3)n3cc([C@@H](N)CC(C)C)nn3)CC2)n1`: the inhibition is 51.3% (active).

As for `CC(C)[C@H](NC(=O)[C@@H]1Cc2ccccc2CN1)C(=O)Nc1ccc2c(c1)OCCO2`, the inhibition was -1.1%.
